Data on 24 compounds can be found in PubChem BioAssay (NCATS).

Test [1] addresses Methanococcus maripaludis chaperonin (MmCpn) (UniProt Q6LX38). Description: High-Throughput Screening for Modulators of Cytosolic Chaperonin Activity: MmCpn Primary Screen (AID 488978).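 Note: 50 nM MmCpn enzyme hydrolysing 30 µM ATP at 37 °C.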 An outline of the steps: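 Steps: chaperonin 50 nM final; add compound, 5 min RT; start with ATP, 30 uM final; hold 10 min at 37C; add ADP Transcreener HTRF reagent, 5 min; read ex 320, em 590 and 665 nm.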

The target of test [2] is D(1A) dopamine receptor (Homo sapiens) (UniProt P21728). Description: HTS Assay for Allosteric Agonists of the Human D1 Dopamine Receptor: Primary Screen for Agonists (AID 488981). In outline: (§1)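 Tetracycline-induced HEK293 Trex D1 cells with forced coupling to calcium, loaded with no-wash calcium dye; kinetic fluorescence read 180 s after compound addition for agonism, then a further 180 s after an EC20 dopamine challenge for potentiation.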

Test [3] shares this target. Description: HTS Assay for Allosteric Agonists of the Human D1 Dopamine Receptor: Primary Screen for Potentiators (AID 488982). An outline of the steps: as §1
Test [4] shares this target. As to the kind of experiment: HTS Assay for Allosteric Agonists of the Human D1 Dopamine Receptor: Primary Screen for Antagonists (AID 488983).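 Note: calcium flux response to an EC80 dopamine challenge measured with no-wash dye; nearly all actives have a fitted effect of over 65% in size.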 In outline:
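Tetracycline-induced HEK293 T-REx D1 line, force-coupled to calcium flux, read with no-wash calcium dye. Compound added after 10 s baseline, read 180 s for agonism, then EC80 dopamine added and read a further 180 s.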

The target of test [5] is ATP-dependent 6-phosphofructokinase (Trypanosoma brucei brucei) (UniProt O15648). As to the kind of experiment: qHTS Assay to Find Inhibitors of T. brucei phosphofructokinase: hit validation (AID 492961).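 Note: luminescence reports ADP formed as PFK phosphorylates fructose-6-phosphate with ATP; series mostly up to about 51 µM.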 An outline of the steps: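 Inhibition of parasite PFK is measured as reduced ADP formation, quantified via luciferase after ATP depletion. Assay used 0.1 mM ATP, 0.5 mM F6P, 1.25 nM enzyme, 45 min incubation.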

Test [6] in a line: Validation screen for small molecules that induce genotoxicity in human embryonic kidney (HEK293T) cells expressing luciferase-tagged ELG1 (AID 493106). In outline: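 HEK293T cells expressing luciferase-tagged ELG1, 2,000 cells/well, exposed to compound 16 hr at 37 °C, 5% CO2. Luciferase read after ONE-Glo, 30 min at room temperature; increased signal indicates genetic stress.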

The target of test [7] is ATPase family AAA domain-containing protein 5 (Homo sapiens) (UniProt Q96QE3). Description: Validation screen for small molecules that inhibit ELG1-dependent DNA repair in human embryonic kidney (HEK293T) cells expressing luciferase-tagged ELG1 (AID 493107).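 Note: cells co-treated with the DNA-damaging agent 5-fluorouridine alongside compound; series mostly up to about 46 µM; inhibitors lower the ELG1-luciferase luminescence signal; nearly all actives have a fitted effect of over 70% in size.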 In outline:
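HEK293T cells expressing luciferase-tagged ELG1, 2,000 per well, treated with 5-fluorouridine plus compound for 16 h at 37 C. ONE-Glo luminescence after 30 min at room temperature reports ELG1 reporter level.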

Test [8] can be described thus: qHTS for Inhibitors of Cell Surface uPA Generation: Validation Assay (AID 493164). In outline: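 RAW 264.7 cells (4000/well) were plated overnight, then exposed for 18 h at 37 C, 5% CO2 to compounds in a 7-point 1:5 titration (2.45 nM–38.3 uM final). Intracellular ATP was read by ATP-Lite luminescence.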
For orientation: Quantitative high-throughput screening tests each substance at several concentrations.

Test [9] concerns the target Peptidyl-prolyl cis-trans isomerase NIMA-interacting 1 (Homo sapiens) (UniProt Q13526). As to the kind of experiment: qHTS Validation Assay to Find Inhibitors of Pin1 (AID 504536; active = well fitted inhibition curve with a large enough effect in the polarisation, with a control signal flat, not every such curve was filed as active; the % refers to the polarisation). An outline of the steps: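 Fluorescence polarization competition: compounds (titration) displace HiFluor-488-labeled Pin1-1b peptide from Pin1 (0.3 uM final) in pH 7.5 HEPES buffer with DTT, 10 min at room temperature; %Activity normalized to no-enzyme wells, curves fitted.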

For test [10], the target named is Phosphoglycerate kinase, glycosomal (Trypanosoma brucei brucei) (UniProt P07378). As to the kind of experiment: qHTS Validation Assay to Find Inhibitors of Phosphoglycerate Kinase (AID 504547). An outline of the steps:
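PGK activity was coupled to GAPDH (100nM final), which generates the unstable substrate 1,3-bisphosphoglycerate in-well. Reactions ran 60 minutes at room temperature in 100mM TEA pH 7.6, 5mM MgCl2, 0.01% Tween-20, then Kinase-Glo Plus luminescence was read.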

The target in test [11] is phosphoglycerate mutase (Leishmania major) (UniProt Q4Q090). As to the kind of experiment: qHTS Validation Assay to Find Inhibitors of Phosphoglycerate Mutase (AID 504548).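 Note: end-point luminescence from Kinase-GloPlus after the PGAM reaction; series mostly up to about 58 µM.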 In outline:
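L. major PGAM (1.25nM final) was added to substrate buffer and pinned compound, incubated 45 minutes at room temperature, then Kinase-GloPlus added; luminescence read after 10 minutes. Buffer: 100 mM TEA pH 7.6, 5 mM MgCl2, 0.01% Tween-20.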

Test [12] can be described thus: qHTS for Inhibitors of ATXN expression: Validation of Cytotoxic Assay (AID 588349). In outline: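 HEK293 cells treated with titrated compound for 72 hr at 37 degrees C; viability read as intracellular ATP by CellTiter Glo luminescence.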
Test [13] deals with DNA dC->dU-editing enzyme APOBEC-3G (Homo sapiens) (UniProt Q9HC16). Description: qHTS for inhibitors of Vif-A3G interactions: Validation (AID 588379). In outline: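 HeLa cells stably expressing Vif and A3G-eYFP, 700 cells/well, incubated overnight at 37 deg C, then exposed to compound overnight at 37 deg C. Inhibition of Vif-mediated degradation read as increased yellow fluorescence (Ex 488/Em 500-530) by laser-scanning cytometry.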

Test [14] concerns the target Ubiquitin carboxyl-terminal hydrolase 1 (Homo sapiens) (UniProt O94782). As to the kind of experiment: Inhibitors of USP1/UAF1: Pilot qHTS (AID 504865).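 Note: rhodamine fluorescence freed from ubiquitin-rhodamine substrate followed over time; top concentration of the series differs between compounds; nearly all actives have a fitted effect of over 35% in size.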 In outline: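 In 50mM HEPES pH 7.8 containing 0.5mM EDTA, 1mM TCEP, 0.1 mg/ml BSA and 0.01% Tween-20, 1nM USP1/UAF1 is exposed to compound for 15 min, then Ub-Rho (150nM final) is added and fluorescence is read over time.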

Test [15] in a line: Nrf2 qHTS screen for inhibitors: Validation (AID 493153; active = well fitted inhibition curve with a large enough effect in the main read-out, with a control signal flat, not every such curve was filed as active). To be noted: viability change: measured here: cytotoxicity max response. In outline:
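A549 cells carrying ARE-firefly luciferase reporter, 5000 cells/well in 5% FBS OPTI-MEM, treated with compound over a concentration series for 18-24 h at 37 C. Luciferase luminescence gave Nrf2 activity; CellTiter-Fluor fluorescence gave viability.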

Records with an inconclusive call do not appear. Entries that show only a call come without a potency. Activity calls are given as the source filed them. Unless noted, calls come from the whole dose curve; as a rule, active = well fitted curve in the direction sought with a large enough effect; inconclusive = small, poorly fitted or top-dose-only effect, or another doubt; inactive = no such curve, though single readings can be large; an effect the other way counts as inactive or inconclusive.

Peptidyl-prolyl cis-trans isomerase NIMA-interacting 1 (Homo sapiens), sequence (Q13526 whole entry, looked up): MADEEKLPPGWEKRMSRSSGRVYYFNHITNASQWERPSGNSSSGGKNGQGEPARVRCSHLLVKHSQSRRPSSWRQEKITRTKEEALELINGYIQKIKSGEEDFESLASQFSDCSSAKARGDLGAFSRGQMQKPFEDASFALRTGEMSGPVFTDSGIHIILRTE
Methanococcus maripaludis chaperonin (MmCpn), sequence (Q6LX38 1-543): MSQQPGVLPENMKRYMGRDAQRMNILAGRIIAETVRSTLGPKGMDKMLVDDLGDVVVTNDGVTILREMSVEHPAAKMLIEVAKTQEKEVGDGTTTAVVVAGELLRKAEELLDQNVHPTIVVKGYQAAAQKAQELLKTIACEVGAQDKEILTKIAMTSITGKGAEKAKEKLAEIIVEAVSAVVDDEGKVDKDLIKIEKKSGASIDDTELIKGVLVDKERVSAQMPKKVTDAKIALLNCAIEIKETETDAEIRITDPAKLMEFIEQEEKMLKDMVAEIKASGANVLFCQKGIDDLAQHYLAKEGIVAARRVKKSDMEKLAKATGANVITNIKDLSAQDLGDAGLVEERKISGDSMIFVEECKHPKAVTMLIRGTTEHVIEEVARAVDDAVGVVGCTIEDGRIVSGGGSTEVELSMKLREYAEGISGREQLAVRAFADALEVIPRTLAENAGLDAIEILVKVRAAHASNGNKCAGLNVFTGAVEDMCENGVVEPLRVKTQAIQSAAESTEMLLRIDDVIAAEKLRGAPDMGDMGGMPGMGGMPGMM
phosphoglycerate mutase (Leishmania major), sequence (Q4Q090 1-553): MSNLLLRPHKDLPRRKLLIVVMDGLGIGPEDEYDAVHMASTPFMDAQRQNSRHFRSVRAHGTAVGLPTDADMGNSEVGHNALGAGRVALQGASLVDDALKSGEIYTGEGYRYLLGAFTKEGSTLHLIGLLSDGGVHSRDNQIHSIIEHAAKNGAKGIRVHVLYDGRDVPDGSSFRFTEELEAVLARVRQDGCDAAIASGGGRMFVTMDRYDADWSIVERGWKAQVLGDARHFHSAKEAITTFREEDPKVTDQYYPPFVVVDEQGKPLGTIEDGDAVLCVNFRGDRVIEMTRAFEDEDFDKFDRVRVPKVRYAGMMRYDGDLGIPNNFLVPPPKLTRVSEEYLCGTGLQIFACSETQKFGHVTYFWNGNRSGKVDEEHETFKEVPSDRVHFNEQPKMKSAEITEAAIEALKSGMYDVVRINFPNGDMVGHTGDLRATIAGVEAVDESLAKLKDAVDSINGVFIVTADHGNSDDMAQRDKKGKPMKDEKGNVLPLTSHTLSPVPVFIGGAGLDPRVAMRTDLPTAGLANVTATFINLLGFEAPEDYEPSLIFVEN
DNA dC->dU-editing enzyme APOBEC-3G (Homo sapiens), sequence (Q9HC16 whole entry, looked up): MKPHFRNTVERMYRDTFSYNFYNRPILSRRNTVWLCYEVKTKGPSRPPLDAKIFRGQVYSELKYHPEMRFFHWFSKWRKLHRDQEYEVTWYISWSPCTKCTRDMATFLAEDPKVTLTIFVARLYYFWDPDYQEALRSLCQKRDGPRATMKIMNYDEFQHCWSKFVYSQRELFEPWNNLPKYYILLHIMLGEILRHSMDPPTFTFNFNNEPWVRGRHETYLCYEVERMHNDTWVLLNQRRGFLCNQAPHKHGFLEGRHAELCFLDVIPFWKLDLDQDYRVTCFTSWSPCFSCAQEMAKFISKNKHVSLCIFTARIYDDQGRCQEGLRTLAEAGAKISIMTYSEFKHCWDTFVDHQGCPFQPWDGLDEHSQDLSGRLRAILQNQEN
Ubiquitin carboxyl-terminal hydrolase 1 (Homo sapiens), sequence (O94782 whole entry, looked up): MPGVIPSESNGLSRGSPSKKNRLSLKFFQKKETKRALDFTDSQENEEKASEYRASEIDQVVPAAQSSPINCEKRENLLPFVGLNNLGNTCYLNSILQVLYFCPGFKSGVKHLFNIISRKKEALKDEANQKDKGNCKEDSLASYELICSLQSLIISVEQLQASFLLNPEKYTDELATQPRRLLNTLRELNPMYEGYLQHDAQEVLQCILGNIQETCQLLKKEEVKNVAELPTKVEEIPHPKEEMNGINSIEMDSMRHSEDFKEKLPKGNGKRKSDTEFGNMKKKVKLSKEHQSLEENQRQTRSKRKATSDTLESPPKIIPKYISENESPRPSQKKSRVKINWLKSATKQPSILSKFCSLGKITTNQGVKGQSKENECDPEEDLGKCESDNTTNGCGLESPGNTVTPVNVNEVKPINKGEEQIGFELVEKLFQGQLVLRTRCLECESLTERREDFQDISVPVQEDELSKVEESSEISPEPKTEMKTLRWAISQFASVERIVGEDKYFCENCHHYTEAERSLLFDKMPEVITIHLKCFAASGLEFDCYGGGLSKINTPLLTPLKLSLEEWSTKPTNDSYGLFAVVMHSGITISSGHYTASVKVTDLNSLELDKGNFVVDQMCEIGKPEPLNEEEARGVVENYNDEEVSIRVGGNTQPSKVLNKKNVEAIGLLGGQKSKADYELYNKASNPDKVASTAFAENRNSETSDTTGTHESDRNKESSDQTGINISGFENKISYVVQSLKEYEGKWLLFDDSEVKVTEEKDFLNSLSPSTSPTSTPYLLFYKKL
Phosphoglycerate kinase, glycosomal (Trypanosoma brucei brucei), sequence (P07378 whole entry, looked up): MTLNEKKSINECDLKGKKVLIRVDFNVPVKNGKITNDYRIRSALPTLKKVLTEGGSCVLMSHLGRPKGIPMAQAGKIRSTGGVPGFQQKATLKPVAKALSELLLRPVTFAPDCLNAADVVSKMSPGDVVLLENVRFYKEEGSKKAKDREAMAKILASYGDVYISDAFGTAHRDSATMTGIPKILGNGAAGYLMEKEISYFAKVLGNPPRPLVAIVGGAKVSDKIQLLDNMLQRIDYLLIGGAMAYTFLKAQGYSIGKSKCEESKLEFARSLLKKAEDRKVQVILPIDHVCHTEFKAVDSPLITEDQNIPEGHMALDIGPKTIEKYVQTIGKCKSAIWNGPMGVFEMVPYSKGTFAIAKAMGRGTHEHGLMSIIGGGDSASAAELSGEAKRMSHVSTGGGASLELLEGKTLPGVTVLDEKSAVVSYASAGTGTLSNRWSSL
D(1A) dopamine receptor (Homo sapiens), sequence (P21728 whole entry, looked up): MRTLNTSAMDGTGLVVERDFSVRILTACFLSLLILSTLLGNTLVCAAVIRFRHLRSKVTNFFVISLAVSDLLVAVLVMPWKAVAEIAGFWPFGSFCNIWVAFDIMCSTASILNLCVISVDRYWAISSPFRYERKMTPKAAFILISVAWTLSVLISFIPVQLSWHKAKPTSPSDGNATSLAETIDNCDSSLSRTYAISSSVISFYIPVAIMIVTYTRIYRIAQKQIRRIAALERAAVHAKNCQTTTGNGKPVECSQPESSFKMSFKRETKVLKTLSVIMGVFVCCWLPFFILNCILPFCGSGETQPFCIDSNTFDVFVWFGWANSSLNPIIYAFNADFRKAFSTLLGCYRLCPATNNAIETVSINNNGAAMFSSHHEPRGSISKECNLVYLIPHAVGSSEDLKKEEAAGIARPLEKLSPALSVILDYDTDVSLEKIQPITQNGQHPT
ATP-dependent 6-phosphofructokinase (Trypanosoma brucei brucei), sequence (O15648 whole entry, looked up): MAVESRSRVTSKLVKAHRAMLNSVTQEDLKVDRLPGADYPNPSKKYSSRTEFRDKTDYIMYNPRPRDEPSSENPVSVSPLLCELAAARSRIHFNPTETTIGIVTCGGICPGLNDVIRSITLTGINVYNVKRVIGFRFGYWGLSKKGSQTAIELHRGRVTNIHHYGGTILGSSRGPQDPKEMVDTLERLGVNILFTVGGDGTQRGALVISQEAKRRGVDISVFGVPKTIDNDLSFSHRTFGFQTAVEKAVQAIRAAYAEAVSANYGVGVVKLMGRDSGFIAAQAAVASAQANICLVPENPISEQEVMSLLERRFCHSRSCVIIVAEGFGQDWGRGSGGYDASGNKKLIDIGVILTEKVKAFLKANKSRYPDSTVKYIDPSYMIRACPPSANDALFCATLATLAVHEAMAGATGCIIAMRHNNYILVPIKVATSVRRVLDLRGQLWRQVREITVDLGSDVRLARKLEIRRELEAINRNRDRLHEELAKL

Regarding `COc1ccc(Cc2nccc3cc(OC)c(OC)cc23)cc1OC`, the compound was called inactive in test [1], in test [2], in test [3], in test [5], in test [7] and in test [8]. The compound was called inactive in test [9], in [10], in test [11] and in [13]. Moreover, the Potency result in test [4], in test [6] and in test [12] was “inactive” each time.
`CC1(C)O[C@H]2C[C@@H]3[C@H]4CCC5=CC(=O)C=C[C@]5(C)[C@@]4(F)[C@@H](O)C[C@]3(C)[C@]2(C(=O)CO)O1`: the call in test [5] was inactive. In [14], the Potency result was “inactive”.
`O=c1cc(-c2ccccc2)oc2cc(O)cc(O)c12`: the Potency entry in test [14] is “inactive”. Besides, the result in [13] was inactive.
On to `Cc1cnc(C(=O)O)c[n+]1[O-]`, for which the result in [5] was inactive. In addition, in test [14], the Potency entry was “inactive”.
`CCCCCCCCCCCC1=C(O)C(=O)C=C(O)C1=O`: the call in test [13] was inactive.
Regarding `O=C(NCCN1CCOCC1)c1ccc(Cl)cc1`, the compound was called inactive in test [1], in test [2], in [3], in test [7], in [15] and in [8]. Besides, the compound was called inactive in test [9], in test [10] and in test [11]. In addition, the Potency result in test [4], in [6], in test [14] and in [12] was “inactive” throughout. In test [15], the viability change is -1.31%.
Take `COc1ccc(C2Sc3ccccc3N(CCN(C)C)C(=O)C2OC(C)=O)cc1` (stereo not given): in test [14], the Potency result was “inactive”.
Turning to `O=c1c(O)c(-c2ccc(O)cc2)oc2cc(O)cc(O)c12`, the outcome in [13] was inactive.
With `C[C@@H](O)[C@H]1C(=O)N2C(C(=O)O)=C(S[C@@H]3CN[C@H](C(=O)N(C)C)C3)[C@H](C)[C@H]12`, the compound was classed as inactive in test [5]. Besides, the Potency result in [14] was “inactive”.
Regarding `O=c1[nH]cnc2c1ncn2[C@H]1CC[C@@H](CO)O1`, the call in [5] was inactive. The Potency result in [14] is “inactive”.
As for `O=c1cc(-c2ccccc2)oc2cc(O)c(O)c(O)c12`, the outcome in test [13] was inactive.
In the case of `COc1cc2ncnc(Nc3ccc(F)c(Cl)c3)c2cc1OCCCN1CCOCC1`, in test [5], the compound was classed as inactive. The Potency entry in test [14] was “inactive”.
For the compound `CS(=O)c1ccc(-c2nc(-c3ccc(F)cc3)c(-c3ccncc3)[nH]2)cc1` (stereo not given), in test [13], the outcome was inactive.
In the case of `CCn1cc(C(=O)O)c(=O)c2ccc(C)nc21`, the compound was called inactive in test [1], in test [2], in [3], in [7], in [8] and in test [9]. Moreover, the compound was called inactive in [10] and in test [11]. Besides, the Potency entry in test [4], in [6], in [14] and in test [12] was “inactive” throughout.
With `Nc1ncnc2c1ncn2[C@@H]1O[C@@H](CO)[C@H](O)[C@H]1O`, the Potency entry in test [14] was “inactive”.
Turning to `O=C1Nc2ccc(Cl)cc2C(C#CC2CC2)(C(F)(F)F)O1` (stereo not given), in test [5], the compound was classed as inactive.
Turning to `COCCCCC(=NOCCN)c1ccc(C(F)(F)F)cc1`, the Potency entry in test [14] was “inactive”. The compound was classed as inactive in [13].
For `O=C(O)Cc1cccc2ccccc12`, in test [5], the result was inactive. The Potency result in [14] is “inactive”.
For the compound `CCCCCN(C)CCC(O)(P(=O)(O)O)P(=O)(O)O`, the call in [1], in [2], in [3], in test [5], in test [7] and in test [15] was inactive. The call in test [8], in test [9], in test [10] and in [11] was inactive. The Potency entry in test [4], in test [6], in test [14] and in [12] was “inactive” each time. Besides, the viability change in test [15] was -4.22%.
Regarding `COc1ccc2c3c1OC1C[C@@H](O)C=C[C@@]31CCN(C)C2` (stereo not given in full), the Potency result in test [14] was “inactive”. The call in [13] was inactive.
Consider `CCOC(=O)O[C@]1(C(=O)OCCl)CC[C@@H]2[C@H]3CCC4=CC(=O)C=C[C@]4(C)[C@@H]3[C@@H](O)C[C@@]21C`, for which the result in [5] was inactive. For the same compound, the Potency entry in test [14] was “inactive”.
For `COc1ccc(-c2coc3cc(O)ccc3c2=O)cc1`, the compound was called inactive in [13].
The same measure, in the same setting: for `COc1ccc(-c2coc3cc(O)cc(O)c3c2=O)cc1` the value was “inactive”.
On to `CC(C)[C@H](CO)Nc1nc(Nc2ccc(C(=O)O)c(Cl)c2)c2ncn(C(C)C)c2n1`, for which the Potency result in [14] was “inactive”. Further, the result in test [13] was inactive.
